Reference: PubChem BioAssay AID2438 (Vanderbilt High Throughput Screening Facility, 2010)
Measured potencies and affinities stand elsewhere. Active and inactive are the calls of the source.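 How the source made its calls: active means dose curve whose fit quality R squared exceeds 0.5; inactive means the rest.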

molecular target: Muscarinic acetylcholine receptor M4 (Rattus norvegicus) (UniProt P08485); assay: potentiation of ACh calcium response at rM4 – cell-based, CHO-K1 rat M4/Gqi5, Fluo-4 calcium, ACh EC20, selectivity assay for M1 muscarinic PAM project, dose response (AID 2438); conditions: series mostly up to 30 µM
Sequence (P08485 whole entry, looked up): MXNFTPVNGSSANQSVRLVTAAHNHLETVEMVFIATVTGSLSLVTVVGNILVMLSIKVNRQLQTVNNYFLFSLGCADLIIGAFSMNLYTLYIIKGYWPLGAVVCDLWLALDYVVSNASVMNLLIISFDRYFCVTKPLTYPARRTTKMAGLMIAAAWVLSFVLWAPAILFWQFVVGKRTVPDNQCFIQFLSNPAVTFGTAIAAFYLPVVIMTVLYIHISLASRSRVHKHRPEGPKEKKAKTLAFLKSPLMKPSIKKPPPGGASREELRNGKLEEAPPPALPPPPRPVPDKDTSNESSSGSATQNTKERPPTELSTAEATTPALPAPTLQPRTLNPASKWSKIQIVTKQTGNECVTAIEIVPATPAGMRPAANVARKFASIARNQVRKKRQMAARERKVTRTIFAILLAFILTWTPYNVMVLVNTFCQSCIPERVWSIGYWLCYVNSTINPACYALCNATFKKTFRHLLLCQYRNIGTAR

outcome, inactive:
Cn1cc(-c2cc(F)c(CN3C(=O)C(=O)c4ccccc43)c(F)c2)cn1
Cn1cc(-c2ccc(CN3C(=O)C(=O)c4ccccc43)c(F)c2)cn1
O=C1C(=O)N(Cc2ccc(Oc3ccccc3)cc2)c2ccc(OC(F)(F)F)cc21
Cc1cc(NC(=O)CS(=O)(=O)c2cn(Cc3cc(Br)ccc3F)c3ccccc23)no1
